{"source": "paper PMC7826789", "about": "(International Journal of Molecular Sciences, 2021);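 note: KINOMEscan scanMAX binding as percent activity remaining versus control; lower means stronger binding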", "data": [{"tested_on": "ACVR2B", "settings": "Compound Concentration (nM):1000", "units": {"Percent Control": "%"}, "values": [{"molecule": "CCS(=O)(=O)c1ccc(OC)c(Nc2ncc(-c3cccc(OC)c3)o2)c1", "note": "[GW580509X]", "Percent Control": 100}, {"molecule": "COc1cccc(-n2ncc3c(N/N=C/c4ccncc4)ncnc32)c1", "note": "[GW784752X]", "Percent Control": 81}, {"molecule": "COc1ccc2c(-c3ccnc(Nc4cccc(OC(F)(F)F)c4)n3)cnn2n1", "note": "[GW810372X]", "Percent Control": 100}, {"molecule": "O=C1Nc2ccc(C(=O)c3ccco3)cc2C1=Cc1cc(Cl)c(O)c(Cl)c1", "note": "[GW406108X]", "Percent Control": 86}, {"molecule": "NS(=O)(=O)c1ccc(Nc2ncc(-c3ccccc3)o2)cc1", "note": "[GW572399X]", "Percent Control": 100}, {"molecule": "COc1cc2ncn(-c3cc(O[C@H](C)c4ccccc4Cl)c(C(N)=O)s3)c2cc1OC", "note": "[GSK237701A]", "Percent Control": 100}, {"molecule": "Nc1ncnc2occ(-c3ccc(NC(=O)Nc4cc(C(F)(F)F)ccc4F)cc3)c12", "note": "[GW770249X]", "Percent Control": 100}, {"molecule": "NS(=O)(=O)c1ccc(N/N=C2\\C(=O)Nc3ccc(C(=O)NCCc4c[nH]cn4)cc32)cc1", "note": "[GW300660X]", "Percent Control": 100}]}, {"tested_on": "ACVRL1", "settings": "Compound Concentration (nM):1000", "units": {"Percent Control": "%"}, "values": [{"molecule": "Cl.O=C(Nc1ccc(Oc2ccc3[nH]c(NC(=O)c4ccco4)nc3c2)cc1)Nc1cc(C(F)(F)F)ccc1F", "note": "[GW683134A]", "Percent Control": 76}, {"molecule": "O=C(Nc1n[nH]c2nc(-c3ccc(O)cc3)c(Br)cc12)C1CC1", "note": "[SB-725317]", "Percent Control": 65}, {"molecule": "COc1cc2ncnc(Nc3ccc4c(cnn4Cc4ccccc4)c3)c2cc1OC.Cl", "note": "[GW282449A]", "Percent Control": 97}, {"molecule": "CN(C)CCNC(=O)Nc1ccc(N(C)c2ccnc(Nc3ccc(CS(C)(=O)=O)cc3)n2)cc1.Cl", "note": "[GW830900A]", "Percent Control": 100}, {"molecule": "CC1=C(C(=O)Nc2ccc3[nH]ncc3c2)C(c2ccc(Cl)c(Cl)c2)CC(=O)N1", "note": "(stereo not drawn) [GSK299115A]", "Percent Control": 100}, {"molecule": "COc1ccc(COc2ccc(Cc3cnc(N)nc3N)cc2OC)cc1", "note": "[GW632580X]", "Percent Control": 100}, {"molecule": "CCS(=O)(=O)c1ccc(OC)c(Nc2ncc(-c3cccc(F)c3)o2)c1", "note": "[GW621970X]", "Percent Control": 49}, {"molecule": "COc1cc(/C=N/Nc2ncnc3[nH]ncc23)ccc1O", "note": "[GW578748X]", "Percent Control": 67}, {"molecule": "C/C(Nc1ccc(S(N)(=O)=O)cc1)=C1/C(=O)Nc2ccccc21", "note": "[GW335962X]", "Percent Control": 78}, {"molecule": "CN1CCN(C(=O)c2ccc(NC(=O)Nc3ccc(N(C)c4ccnc(Nc5ccc(CS(C)(=O)=O)cc5)n4)cc3)cc2)CC1.Cl", "note": "[GW830263A]", "Percent Control": 79}, {"molecule": "CC1=C(C(=O)Nc2ccc3[nH]ncc3c2)C(c2ccc3ccccc3c2)CC(=O)N1", "note": "(stereo not drawn) [GSK270822A]", "Percent Control": 100}, {"molecule": "COc1ccc2cc(-c3c(-c4ccncc4)nc(-c4ccc(S(C)(=O)=O)cc4C)n3C)ccc2c1", "note": "[SB-633825]", "Percent Control": 100}, {"molecule": "COc1ccccc1-c1cc(/C=C2\\C(=O)Nc3ncc(Br)cc32)cc(Br)c1O", "note": "[GW442130X]", "Percent Control": 95}, {"molecule": "NS(=O)(=O)c1ccc(N/N=C2\\C(=O)Nc3ccc(C(=O)NCc4ccncc4)cc32)cc1", "note": "[GW300657X]", "Percent Control": 100}, {"molecule": "Cl.O=C(O[C@H]1CN[C@H](C#Cc2cc3ncnc(Nc4ccc5c(cnn5Cc5ccccc5)c4)c3s2)C1)N1CCOCC1", "note": "[GSK200398A]", "Percent Control": 82}, {"molecule": "Cl.O=S1CCN(Cc2ccc(-c3ccc4ncnc(Nc5ccc(OCc6ccccc6)c(F)c5)c4c3)o2)CC1", "note": "[GW576924A]", "Percent Control": 94}, {"molecule": "Cl.c1ccc(Cc2nc3ccc(Nc4ncnc5ccccc45)cc3[nH]2)cc1", "note": "[GR269666A]", "Percent Control": 89}, {"molecule": "COc1cccc(-c2c[nH]c3c(N/N=C/c4ccncc4)ncnc23)c1", "note": "[GW814408X]", "Percent Control": 59}, {"molecule": "Cl.O=C(Nc1ccc(Oc2ccc3[nH]c(NC(=O)c4ccccc4)nc3c2)cc1)Nc1cc(C(F)(F)F)ccc1F", "note": "[GW709042A]", "Percent Control": 100}, {"molecule": "CCn1c(-c2nonc2N)nc2c(C#CC(C)(C)O)nc(OCCNC)cc21.Cl", "note": "[GSK949675]", "Percent Control": 100}, {"molecule": "CN(C)c1cc2c(Nc3ccc4c(cnn4Cc4ccccc4)c3)ncnc2cn1", "note": "[GW282974X]", "Percent Control": 87}, {"molecule": "C[C@@H](Oc1cc(-n2cnc3ccc(OC4CCN(C)CC4)cc32)sc1C(N)=O)c1ccccc1Cl", "note": "[GSK579289A]", "Percent Control": 100}, {"molecule": "CCc1ccc(Oc2nccc(-c3c(-c4ccc(F)cc4)ncn3C3CCNCC3)n2)cc1", "note": "[SB-242719]", "Percent Control": 97}, {"molecule": "NS(=O)(=O)c1ccc(N/N=C2\\C(=O)Nc3ccc(-c4cnco4)cc32)cc1", "note": "[GW276655]", "Percent Control": 100}, {"molecule": "COc1cc(C)c(N(C)C(=O)CN(C)C)cc1Nc1nc(Nc2cccc(F)c2C(N)=O)c2cc[nH]c2n1", "note": "[GSK2219385]", "Percent Control": 100}]}]}
